# Test results published in PubChem BioAssay (NCATS).
# Where “and” joins values, the source holds several entries; their conditions need not be identical. Identical values can stand only once. A number with no mark means an inactive call. Records with an inconclusive call do not appear. A call without a number means that no potency is given here. Calls of active or inactive are those of the source. Unless noted, calls follow the shape of the dose curve; as a rule, active = well fitted curve in the direction sought with a large enough effect; inconclusive = small, poorly fitted or top-dose-only effect, or another doubt; inactive = no such curve, though single readings can be large; an effect the other way counts as inactive or inconclusive.
# Key:
# [1] = target: Cytochrome P450 2C19 (Homo sapiens) (UniProt P33261); assay: qHTS Assay for Inhibitors and Substrates of Cytochrome P450 2C19 (AID 899); also: nearly all actives have a fitted effect of over 60% in size
# Sequence of Cytochrome P450 2C19 (Homo sapiens) (P33261 whole entry, looked up): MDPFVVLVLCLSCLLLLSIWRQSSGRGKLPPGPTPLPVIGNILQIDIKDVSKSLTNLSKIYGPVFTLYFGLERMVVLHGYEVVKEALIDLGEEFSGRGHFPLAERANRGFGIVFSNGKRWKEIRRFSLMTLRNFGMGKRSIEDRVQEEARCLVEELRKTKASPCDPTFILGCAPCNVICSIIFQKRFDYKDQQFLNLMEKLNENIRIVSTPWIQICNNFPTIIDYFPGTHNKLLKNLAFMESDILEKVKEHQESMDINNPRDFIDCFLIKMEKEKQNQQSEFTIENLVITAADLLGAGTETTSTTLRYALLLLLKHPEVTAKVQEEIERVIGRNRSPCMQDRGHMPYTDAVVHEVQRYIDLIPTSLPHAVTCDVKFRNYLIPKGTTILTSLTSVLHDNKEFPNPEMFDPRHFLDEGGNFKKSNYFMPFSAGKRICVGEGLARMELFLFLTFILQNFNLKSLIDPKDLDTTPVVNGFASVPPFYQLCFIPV
# In short: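 Luminescence readout of luciferin formed from 10uM Luciferin-H EGE (KM level) by 5 nM CYP2C19 in 50mM KPO4. 60 min NADPH-driven reaction at 37C after 10 min compound preincubation; data scaled to 57uM ketoconazole inhibition.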
# [2] = qHTS Assay for Identification of Small Molecule Agonists for Thrombopoietin (TPO) Signaling Pathway (AID 917)
# In short: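 Luciferase reporter (Glycoprotein IIb promoter) in IL-3-deprived Ba/F3 cells carrying human TPO receptor; compounds co-added with 26 pM TPO, incubated 24 h, 37 C. Steadylite luminescence measured after 10 min.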
# [3] = target: Pyruvate kinase (Leishmania mexicana) (UniProt Q27686); assay: qHTS Validation Assay for Inhibitors of Leishmania Mexicana Pyruvate Kinase (AID 945)
# Sequence of Pyruvate kinase (Leishmania mexicana) (Q27686 2-499 E452W): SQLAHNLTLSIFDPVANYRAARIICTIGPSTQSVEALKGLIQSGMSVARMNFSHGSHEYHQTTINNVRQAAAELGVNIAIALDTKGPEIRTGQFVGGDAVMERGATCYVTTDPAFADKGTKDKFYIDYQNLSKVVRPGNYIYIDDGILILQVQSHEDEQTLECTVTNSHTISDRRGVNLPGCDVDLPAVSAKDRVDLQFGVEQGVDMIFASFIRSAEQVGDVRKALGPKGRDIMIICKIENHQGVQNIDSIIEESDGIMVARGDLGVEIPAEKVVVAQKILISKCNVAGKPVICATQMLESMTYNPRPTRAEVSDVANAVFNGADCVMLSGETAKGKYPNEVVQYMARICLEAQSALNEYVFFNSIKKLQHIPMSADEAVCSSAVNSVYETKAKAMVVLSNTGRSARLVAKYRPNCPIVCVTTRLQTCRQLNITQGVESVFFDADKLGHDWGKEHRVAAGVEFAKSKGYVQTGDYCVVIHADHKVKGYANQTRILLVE
# In short: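 Substrate mix (0.5 mM PEP, 0.1 mM ADP, 7 mM MgCl2, 50 mM KCl, pH 7.2 imidazole) received compound by pin tool, then 0.2 nM LmPYK E451W. After 1 h at room temperature, PKLight was added and luminescence measured.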
# [4] = Confirmation and Secondary Assay for Modulators of Hemoglobin Beta Chain Splicing at IVS2 654 locus (AID 910);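 also: HeLa cells stably carrying EGFP split by mutant beta-globin IVS2-654 intron; per-well total GFP intensity by laser scanning cytometry after 2-day treatment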
# In short: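 Readout: per-well total peak green fluorescence (488 nm ex, 500–520 nm em) from objects 5–250 µm, reflecting correct splicing of an EGFP-654 reporter. Compounds were applied for 2 days at 37 °C to overnight-plated HeLa EGFP-654 cells; controls were DMSO and 500 nM IVS2-654 PNA.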
# [5] = Confirmation and Secondary Assay for Modulators of Hemoglobin Beta Chain Splicing at IVS2 705 locus (AID 930);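 also: HeLa cells stably expressing the EGFP-705 splicing reporter; GFP fluorescence per well restored by corrected splicing of the IVS2-705 intron in EGFP; series mostly up to about 46 µM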
# In short: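 HeLa EGFP-705 reporter; 500 cells/well, o/n 37C 5% CO2; cpd 2 d; 488 ex/500-520 em laser scan; total peak GFP intensity/well. Ref: 500 nM […] antisense PNA.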
# [6] = target: Muscarinic acetylcholine receptor M1 (Rattus norvegicus) (UniProt P08482); assay: qHTS Assay for Antagonists of Acetylcholine Muscarinic M1 Receptor: Kinetic Measurement of Intracellular Calcium Response (AID 943); also: nearly all actives have a fitted effect of over 75% in size; also: potency is read from the fitted curve at half-maximal effect
# Sequence of Muscarinic acetylcholine receptor M1 (Rattus norvegicus) (P08482 whole entry, looked up): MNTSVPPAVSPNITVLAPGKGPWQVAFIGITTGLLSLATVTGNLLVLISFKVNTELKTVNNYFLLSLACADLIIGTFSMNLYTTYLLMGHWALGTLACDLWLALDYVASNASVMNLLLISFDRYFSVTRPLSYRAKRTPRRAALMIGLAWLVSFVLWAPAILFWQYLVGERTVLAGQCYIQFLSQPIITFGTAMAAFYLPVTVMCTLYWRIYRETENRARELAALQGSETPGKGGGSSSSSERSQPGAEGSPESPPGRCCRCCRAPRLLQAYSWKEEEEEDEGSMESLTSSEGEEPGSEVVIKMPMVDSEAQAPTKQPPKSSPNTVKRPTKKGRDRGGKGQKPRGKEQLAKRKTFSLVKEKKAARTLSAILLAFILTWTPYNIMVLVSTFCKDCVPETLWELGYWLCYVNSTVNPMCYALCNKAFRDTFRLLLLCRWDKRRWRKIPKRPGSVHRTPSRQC
# In short: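 Antagonism is measured as inhibition of the carbachol-evoked calcium rise in CHO cells transfected with rat M1. Cells are dye-loaded, exposed to compound for 10 min, then stimulated with 100 nM carbachol (EC80).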
# [7] = target: Muscarinic acetylcholine receptor M1 (Rattus norvegicus) (UniProt P08482); assay: qHTS Assay for Antagonists of Acetylcholine Muscarinic M1 Receptor: Measurement of IP-One Response (AID 944); also: nearly all actives have a fitted effect of over 75% in size; also: potency is read from the fitted curve at half-maximal effect
# In short: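 Antagonist mode with rat M1 receptor transfected into CHO cells. Compound is added first for 10 min, carbachol at its EC80 follows for 30 min, and lysis reagents then allow TR-FRET detection of accumulated IP1.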
# [8] = qHTS Assay for Identification of Small Molecule Antagonists for Thrombopoietin (TPO) Signaling Pathway (AID 918); details: TPO-dependent cell signaling reporter, antagonist mode; also: potency is read from the fitted curve at half-maximal effect; nearly all actives have a fitted effect of over 60% in size
# In short: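 Inhibitors of TPO signaling are sought by stimulating IL-3-starved murine Ba/F3 cells (human TPO receptor, Glycoprotein IIb-driven luciferase) with TPO at its EC50 of 26 pM alongside compound. After 24 hrs at 37 C, reporter luminescence is measured.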
# [9] = qHTS Assay for Identification of Small Molecule Agonists for Hypoxia Response Element Signaling Pathway (AID 914; active = well fitted activation curve with a large enough effect in the signal ratio, with a control signal flat, not every such curve was filed as active; the % refers to the signal ratio); details: ME-180 (cervical carcinoma) HRE-bla reporter, beta-lactamase ratio, CoCl2, 17 h; hits give high values
# In short: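 Read-out: CCF4 FRET ratio of 460nm to 530nm emission (excitation 405nm) after 2.5 hours at room temperature, taken from HRE-bla ME-180 cells that had been exposed to compound and EC50 CoCl2 for 17 hours.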
smiles,measurement,setting,value
Brc1c(NC2=NCCN2)ccc2nccnc12,Potency,[1],inactive
same,outcome,[2],inactive
same,Potency,[3],inactive
CCN(CC)CCNC(=O)c1ccc(NC(C)=O)cc1,outcome,[4],inactive
same,outcome,[2],inactive
same,outcome,[5],inactive
same,Potency,[6],inactive
same,Potency,[3],inactive
O=C(O)CCCCCCCC(=O)O,outcome,[4],inactive
same,outcome,[2],inactive
same,outcome,[5],inactive
same,Potency,[6],inactive
same,Potency,[7],inactive
same,Potency,[3],inactive
CCCC(C(=O)OCCN(CC)CC)(c1ccccc1)c1ccccc1,outcome,[4],inactive
same,outcome,[2],inactive
same,outcome,[5],inactive
same,Potency,[6],0.447 µM (active)
same,Potency,[7],11.2 µM (active)
same,Potency,[3],inactive
CN/C(=C\[N+](=O)[O-])NCCSCc1ccc(CN(C)C)o1,outcome,[4],inactive
same,outcome,[2],inactive
same,outcome,[5],inactive
same,Potency,[7],inactive
same,Potency,[3],inactive
CC(N=C(NC#N)Nc1ccncc1)C(C)(C)C (stereo not drawn),outcome,[4],inactive
same,outcome,[5],inactive
CCCCNc1ccc(C(=O)OCCN(C)C)cc1,outcome,[4],inactive
same,outcome,[2],inactive
same,outcome,[5],inactive
same,Potency,[3],inactive
CCn1nc(C(=O)O)c(=O)c2cc3c(cc21)OCO3,outcome,[4],inactive
same,outcome,[2],inactive
same,outcome,[5],inactive
same,Potency,[3],inactive
CCN(CC)CC(=O)Nc1c(C)cccc1C,outcome,[4],inactive
same,outcome,[2],inactive
same,outcome,[5],inactive
same,Potency,[3],inactive
CN(C)CCN(Cc1cccs1)c1ccccn1,outcome,[4],inactive
same,outcome,[2],inactive
same,outcome,[5],inactive
same,Potency,[3],inactive
CC(C)NNC(=O)c1ccncc1,outcome,[4],inactive
same,outcome,[2],inactive
same,outcome,[5],inactive
same,Potency,[3],inactive
CC(=O)OC(C)C[N+](C)(C)C (stereo not drawn),outcome,[4],inactive
same,outcome,[5],inactive
CCN(CC)CCOCCOC(=O)C1(c2ccccc2)CCCC1,outcome,[4],inactive
same,outcome,[2],inactive
same,outcome,[5],inactive
same,Potency,[3],inactive
Fc1ccc(C(c2ccc(F)cc2)N2CCN(C/C=C/c3ccccc3)CC2)cc1,outcome,[4],inactive
same,outcome,[5],inactive
Nc1ncn([C@@H]2O[C@H](CO)[C@@H](O)[C@H]2O)c(=O)n1,outcome,[4],inactive
same,Potency,[8],3.16 µM (active)
same,outcome,[5],inactive
same,Potency,[7],inactive
same,Potency,[3],inactive
CN(C)C(=O)Oc1cccc([N+](C)(C)C)c1,outcome,[4],inactive
same,outcome,[2],inactive
same,outcome,[5],inactive
same,Potency,[3],inactive
CNCCCN1c2ccccc2CCc2ccccc21,outcome,[4],inactive
same,Potency,[8],12.6 µM (active)
same,outcome,[5],inactive
same,Potency,[3],inactive
Cc1ccc(/C(=C\CN2CCCC2)c2ccccn2)cc1,outcome,[4],inactive
same,outcome,[5],inactive
OC(CCN1CCCCC1)(c1ccccc1)C1CCCCC1 (stereo not drawn),outcome,[4],inactive
same,outcome,[5],inactive
CC(C)NCC(O)c1cc(O)cc(O)c1 (stereo not drawn),outcome,[4],inactive
same,outcome,[5],inactive
Cc1ccc(Cl)c(Nc2ccccc2C(=O)O)c1Cl,outcome,[4],inactive
same,outcome,[2],inactive
same,outcome,[5],inactive
same,Potency,[3],inactive
COCCc1ccc(OCC(O)CNC(C)C)cc1 (stereo not drawn),outcome,[4],inactive
same,outcome,[5],inactive
CC(C)COCC(CN(Cc1ccccc1)c1ccccc1)N1CCCC1 (stereo not drawn),outcome,[4],inactive
same,outcome,[5],inactive
CC[N+](C)(C)c1cccc(O)c1,outcome,[4],inactive
same,outcome,[2],inactive
same,outcome,[5],inactive
same,Potency,[3],inactive
CC(C)(C)NCC(O)c1cc(O)cc(O)c1 (stereo not drawn),outcome,[4],inactive
same,outcome,[5],inactive
CC(C)(Oc1ccc(CCNC(=O)c2ccc(Cl)cc2)cc1)C(=O)O,outcome,[4],inactive
same,outcome,[5],inactive
C=CCc1ccccc1OCC(O)CNC(C)C (stereo not drawn),outcome,[4],inactive
same,outcome,[5],inactive
CCN(CC)CCNC(=O)c1cc(S(C)(=O)=O)ccc1OC,outcome,[4],inactive
same,outcome,[2],inactive
same,outcome,[5],inactive
same,Potency,[3],inactive
CN1CCN(CC(=O)N2c3ccccc3C(=O)Nc3cccnc32)CC1,outcome,[4],inactive
same,outcome,[2],inactive
same,outcome,[5],inactive
same,Potency,[3],inactive
CCCOc1ccccc1-c1nc2n[nH]nc2c(=O)[nH]1,outcome,[4],inactive
same,outcome,[2],inactive
same,outcome,[5],inactive
same,Potency,[3],inactive
CN(C)CCCN1c2ccccc2Sc2ccccc21,outcome,[4],inactive
same,outcome,[5],inactive
same,Potency,[3],inactive
CN(C)C(=O)Oc1ccc[n+](C)c1,outcome,[4],inactive
same,outcome,[2],inactive
same,outcome,[5],inactive
same,Potency,[3],inactive
Cc1ccc(S(=O)(=O)NC(=O)NN2CCCCCC2)cc1,outcome,[4],inactive
same,outcome,[2],inactive
same,outcome,[5],inactive
same,Potency,[7],inactive
same,Potency,[3],inactive
Nc1c2c(nc3ccccc13)CCCC2O (stereo not drawn),outcome,[4],inactive
same,outcome,[5],inactive
CCCCCN(CCCCC)C(=O)C(CCC(=O)O)NC(=O)c1ccc(Cl)c(Cl)c1 (stereo not drawn),outcome,[4],inactive
same,outcome,[5],inactive
c1ccc2c(c1)CCCC2C1=NCCN1 (stereo not drawn),outcome,[4],inactive
same,outcome,[5],inactive
COC(=O)C1=C(C)NC(C)=C(C(=O)OCCN(C)Cc2ccccc2)C1c1cccc([N+](=O)[O-])c1 (stereo not drawn),outcome,[4],inactive
same,outcome,[5],inactive
CCCNC(C)C(=O)Nc1ccccc1C (stereo not drawn),outcome,[4],inactive
same,outcome,[5],inactive
CCCN(CCC)C(=O)C(CCC(=O)O)NC(=O)c1ccccc1 (stereo not drawn),outcome,[4],inactive
same,outcome,[5],inactive
CC(=O)OCC1=C(C(=O)O)N2C(=O)[C@@H](NC(=O)Cc3cccs3)[C@H]2SC1,activation,[9],-3.15%
C[N+](C)(C)CCCCCCCCCC[N+](C)(C)C,outcome,[2],inactive
same,Potency,[3],inactive
COC(=O)[C@@H](N)Cc1ccc(O)c(O)c1,Potency,[6],inactive
same,Potency,[3],inactive
O=C(O)CN(CCN(CC(=O)O)CC(=O)O)CCN(CC(=O)O)CC(=O)O,outcome,[2],inactive
same,Potency,[6],inactive
same,Potency,[7],inactive
same,Potency,[3],inactive
O=C(O)CN(CCOCCOCCN(CC(=O)O)CC(=O)O)CC(=O)O,outcome,[2],inactive
same,Potency,[6],inactive
same,Potency,[7],inactive
same,Potency,[3],inactive
CCN1CCc2nc(N)oc2CC1,outcome,[2],inactive
same,Potency,[3],inactive
O=C(O)CP(=O)(O)O,activation,[9],5.52% and -2.23%
same,outcome,[2],inactive
same,Potency,[6],inactive
same,Potency,[7],inactive
same,Potency,[3],inactive
COCCCC/C(=N\OCCN)c1ccc(C(F)(F)F)cc1,activation,[9],24.7%
COc1cc(C(=O)OCCCN2CCCN(CCCOC(=O)c3cc(OC)c(OC)c(OC)c3)CC2)cc(OC)c1OC,Potency,[8],10 µM (active)
same,Potency,[6],0.316 µM (active)
same,Potency,[7],4.47 µM (active)
same,Potency,[3],inactive
